In all, about 48,000 compounds went through this assay and about 1,200 (2.5%) were called active. Another 2% or so got no clear call; they are omitted.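 Rule for the calls: active = activation of at least 60% and not above a set upper limit (about 1 call in 100 departs from these limits); inconclusive = activation of 40% to 60%, or above that upper limit; inactive = activation under 40%.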 For the sample, actives were picked, then their nearest neighbours and some compounds at random.
Target: Probable G-protein coupled receptor 32 (Homo sapiens) (UniProt O75388)
Experiment: qHTS for Agonists of Human Resolvin D1 Receptor DRV1; note: 0% is about no effect
Conditions: CHO-K1 GPR32 beta-arrestin PathHunter luminescence, 90 min; at 76.9 µM; hits give high values; zero percent set by DMSO-only wells
Summary of the method: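 Cells are plated overnight, treated with compounds in DMSO for 90 minutes at 37 °C, and developed with PathHunter detection reagent for 1 hour before luminescence is read; signal reflects beta-arrestin binding to GPR32 in engineered CHO-K1 cells.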

Chain of Probable G-protein coupled receptor 32 (Homo sapiens) (O75388 whole entry, looked up): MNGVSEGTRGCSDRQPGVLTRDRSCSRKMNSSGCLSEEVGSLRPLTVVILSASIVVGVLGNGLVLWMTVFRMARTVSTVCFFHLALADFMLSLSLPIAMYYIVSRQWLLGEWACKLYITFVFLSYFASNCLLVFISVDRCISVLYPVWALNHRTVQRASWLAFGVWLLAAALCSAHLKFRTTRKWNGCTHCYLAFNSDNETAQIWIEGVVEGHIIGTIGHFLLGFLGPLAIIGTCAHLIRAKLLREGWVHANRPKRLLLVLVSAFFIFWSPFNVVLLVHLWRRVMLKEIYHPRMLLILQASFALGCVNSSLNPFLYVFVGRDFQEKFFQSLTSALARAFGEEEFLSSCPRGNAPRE

activation, active:
COc1cccc(NC(=O)CSc2cc(=O)n(C)c3ccc(Cl)cc23)c1 66.2%
CCn1cc(C(=O)NCc2ccc(C)cc2)c(=O)c2cc(S(=O)(=O)N3CCc4ccccc4C3)ccc21 70.1%
OCc1cnc(SCc2ccc(F)cc2)n1Cc1ccc(F)cc1 109%
Cc1cccc(OCCCC(=O)Nc2sc3c(c2C(N)=O)CCC(C)C3)c1 (stereo not given) 70.3%
CCc1nn(CCCN2CCN(c3cccc(Cl)c3)CC2)c(=O)n1CCOc1ccccc1 89.4%

activation, inactive:
O=C(CSc1ncc(-c2ccccc2)[nH]1)Nc1ccc(F)cc1F -23.6%
COc1ccc(NC(=O)CSc2nc3ccccc3n2CC(=O)N2CCCCC2C)cc1 (stereo not given) -15.6%
CCOC(=O)c1ccc(N2C(=O)c3n[nH]c(C)c3C2c2ccc(O)c(OC)c2)cc1 (stereo not given) 21.2%
COc1ccc(OCCCn2c(C3CC(=O)N(c4ccc(F)cc4)C3)nc3ccccc32)cc1 (stereo not given) 1.68%
CCc1nc2ccc(C(=O)N3CCN(c4cccc(Cl)c4)CC3)cc2nc1CC -29.3%
COc1cccc(CNC(=O)Cc2csc3nc(-c4ccccc4)cn23)c1 -4.88%
COc1ccc(-c2cc(C(=O)NCc3cc(OC)c(OC)c(OC)c3)[nH]n2)cc1 -1.24%
CCCOC(=O)c1c(NC(=O)c2cc3nc(-c4ccc(OC)cc4)cc(C(F)(F)F)n3n2)sc2c1CCCC2 16%
Cc1c(NC(=O)Nc2ccc(F)c(Cl)c2)c(=O)n(-c2ccccc2)n1C -8.62%
Cc1ccccc1C(=O)N(Cc1ccc(N(C)C)cc1)CC1CCCO1 (stereo not given) -21.9%
Cc1cccc(CNS(=O)(=O)c2ccc(-c3cnc(C4CC4)o3)cc2)c1 -14.5%
CCOc1ccc(NC(=O)c2cnn(-c3ccccc3)c2-n2cccc2)cc1 -6.74%
O=C(c1ccc2c(c1)N(Cc1ccccc1)C(=O)c1ccccc1S2(=O)=O)N1CCC(Cc2ccccc2)CC1 -8.72%
CCOC(=O)C(Cc1ccccc1)NC(=O)CCc1c(C)nc2c(c(C)nn2-c2ccc(C)c(C)c2)c1C (stereo not given) -3.74%
O=C(CSc1ncc(CO)n1Cc1ccc(Cl)cc1)NCc1ccc(F)cc1 39.5%
COC(=O)c1c(NC(=O)CCCOc2ccccc2)sc2c1CCC(C)C2 (stereo not given) 7.01%
Cc1cccc(Nc2cc(C)nc(-n3nc(C)cc3C)n2)c1 -20.8%
Cn1c(=O)c2c(SCC(=O)NCC3CCCO3)nc(-c3ccccc3F)nc2n(C)c1=O (stereo not given) -4.7%
COc1cccc(NC(=O)C2CCN(c3cc(C)nc4c(-c5ccc(Cl)cc5)c(C)nn34)CC2)c1 -2.14%
CCCS(=O)(=O)N1CCC(n2c(C(F)(F)F)nc3cccnc32)CC1 -3.95%
